Rows were chosen to be rich in hits. Some 19% of all compounds tested hit in one or more screens of this group.
HT1080 IDH1KD tx = qHTS for induction of synthetic lethality in tumor cells producing 2HG: qHTS for the HT-1080-IDH1KD cell line; HT-1080 IDH1 knockdown viability, ATP luminescence, 48 h; Potency, µM (top dose mostly 46.1 µM), most hits filed as cytotoxic; 360,000 compounds, 2% hits; AID 686971, 2013
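IDH1KD HT-1080 cells, 750/well, RPMI + 5% FBS; compound pinned after 2 h settling; 48 h, 37 °C; CellTiter-Glo luminescence; % activity normalised to DMSO and no-cell wells; curves fitted, classed by r2 and efficacy.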
KB-3-1 tox = qHTS assay for MDR1-selective chemotherapeutics: Primary screen using the parental adenocarcinoma cell KB-3-1. KB-3-1 viability, CellTiter-Glo ATP luminescence, 72 h. Potency, µM (series often up to 46.1 µM), usual class: cytotoxic. 400,000 compounds, 1.4% hits; further: nearly all actives have a fitted effect of over 60% in size
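Cells are dispensed, compounds pinned in, plates held at 37 °C for 72 h, then CellTiter-Glo is added and luminescence read after 10 minutes. Cell line: parental KB-3-1 in phenol-red-free DMEM, 10% FBS.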
TDP1 cell noCPT = qHTS for Inhibitors of human tyrosyl-DNA phosphodiesterase 1 (TDP1): qHTS in cells in absence of CPT; DT40 Tdp1-/- hTDP1 cells, no CPT, ATP luminescence, 48 h; AID 686978, 2013; Potency, µM (doses to about 46.2 µM), actives largely listed as inhibitors; 420,000 compounds, 15% hits; further: nearly all actives have a fitted effect of over 55% in size
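Chicken DT40 Tdp1-/- cells stably complemented with human TDP1 were seeded at 400 cells/well with DMSO in place of 20 nM camptothecin. After compound pinning, cells grew at least 48 hr at 37 °C; viability read by CellTiter-Glo luminescence.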
KB-V1 cytotox = qHTS assay for MDR1-selective chemotherapeutics: Primary screen using the drug-selected MDR subline cells KB-V1; KB-V1 MDR cells viability, CellTiter-Glo, 72 h; Potency, µM (titrated, usually from 46.1 µM), hits mostly cytotoxic; 400,000 compounds, 3.4% hits; further: nearly all actives have a fitted effect of over 60% in size
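Cells of the MDR subline KB-V1 are plated, dosed with compound at multiple concentrations, and incubated 72 h at 37 degrees C; CellTiter-Glo is then added and luminescence read after 10 min.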
DT40 TDP1 CPT = qHTS for Inhibitors of human tyrosyl-DNA phosphodiesterase 1 (TDP1): qHTS in cells in presence of CPT | chicken DT40 Tdp1-/-;hTDP1 cells + 20 nM CPT, ATP luminescence, 48 h | Potency, µM (titrated, usually from 46.2 µM), usual class: inhibitors | 420,000 compounds, 12% hits; further: nearly all actives have a fitted effect of over 55% in size
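Chicken DT40 Tdp1-/- cells complemented with human TDP1, 400 cells/well, exposed to compounds plus 20 nM camptothecin for at least 48 h at 37 C; viability read as ATP content by CellTiter-Glo luminescence.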
HT1080-NT tox = qHTS for induction of synthetic lethality in tumor cells producing 2HG: qHTS for the HT-1080-NT fibrosarcoma cell line; HT-1080-NT fibrosarcoma viability, CellTiter-Glo ATP luminescence, 48 h; Potency, µM (series often up to 46.1 µM), most hits filed as cytotoxic; 360,000 compounds, 1.6% hits; AID 686970, 2013;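 further: NT is the 2HG producing partner of a matched IDH1 knockdown line; nearly all actives have a fitted effect of over 55% in size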
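Fibrosarcoma NT cells, 750 per well in 5% FBS RPMI, were exposed to compound for 48 hours. Viability: CellTiter-Glo luminescence.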
Numbers stand for hits; 0 = inactive; ? = inconclusive; - = no result shown. The call rests on the fitted dose curve; in most records, active means well fitted curve in the direction sought with a large enough effect; inconclusive means small, poorly fitted or top-dose-only effect, or another doubt; inactive means no such curve, though single readings can be large; an effect the other way counts as inactive or inconclusive.

SMILES	HT1080 IDH1KD tx	KB-3-1 tox	TDP1 cell noCPT	KB-V1 cytotox	DT40 TDP1 CPT	HT1080-NT tox
O=C(CSc1cccc[n+]1[O-])c1cc(Cl)ccc1Cl	2.3µM	0	0.29µM	0	0.01µM	0
Cc1ccc(C(=O)N2CCN(c3ccccc3)CC2)cc1NC(=O)c1nsc2ccccc12	-	0	?	0	21µM	-
O=C(Nc1nc(-c2ccccn2)cs1)c1ccc([N+](=O)[O-])o1	?	?	2.6µM	0	4.1µM	0
CC(Cc1cccs1)NC(=O)c1cccs1 (stereo not given)	0	0	0	0	0	0
O=C(NCCN1C(=O)S/C(=C\c2ccc(OC(F)F)cc2)C1=O)C1=COCCO1	?	?	7.31µM	?	8.2µM	?
COc1ccc(-c2cc(C(F)F)n3ncc(C(=O)Nc4c(C)n(C)n(-c5ccccc5)c4=O)c3n2)cc1	0	0	11.6µM	0	?	0
Cc1ccc(Nc2nc3ccc(C)cc3nc2-n2nc(C)cc2C)c(C)c1	-	0	0	0	0	-
Cn1c2ccccc2c2nnc(SCCOc3ccccc3)nc21	-	?	?	0	?	-
C=CCOC(=O)C1=C(C)NC(SCC(=O)N(CC)CC)=C(C#N)C1c1ccco1 (stereo not given)	0	0	?	0	0	0
CC(=NNC(=S)SCc1ccccc1)c1ccccn1	?	?	0.0411µM	?	0.0517µM	?
CCOC(=O)N1CCC(NC(=O)c2cc(S(=O)(=O)NCCc3ccccc3)ccc2F)CC1	0	0	?	?	?	0
Cc1ccc(C2N3CC4(C)CN2CC(c2ccccc2)(C3)C4=O)cc1 (stereo not given)	-	0	?	0	?	-
COc1cc(NC(=O)c2ccc(-c3nc(CSc4ccccc4)c(C)o3)cc2)cc(OC)c1	-	-	15µM	-	18µM	-
COc1ccc(-c2coc3cc4oc(=O)c5ccccc5c4cc23)cc1F	?	?	0.651µM	?	0.82µM	?
CCOc1ccccc1N1CCN(Cc2ccc(OC)c(OC)c2OC)CC1	0	0	?	18.4µM	?	0
COC(=O)c1cc(OC)c(OC)cc1NC(=O)CN1CCCCC1	0	0	0	16µM	0	0
O=C(O)c1ccc2nc(-c3ccco3)c(-c3ccco3)nc2c1	0	0	0	?	0	0
Cn1c(=O)c2c(nc(N3CCCCCC3)n2CC(=O)c2ccccc2)n(C)c1=O	0	0	?	0	0	0
O=C1CCc2cc(S(=O)(=O)Nc3cc(F)cc(Cl)c3)c(F)cc2N1	-	0	-	0	-	-
O=C(C1CC1)N1c2ccccc2Sc2ccccc21	18µM	21µM	?	?	?	?
CC(=O)Nc1ccc(-c2ccnc3c2CC(C)(C(=O)Nc2ccccc2)O3)cc1 (stereo not given)	?	0	18µM	?	21µM	?
Cn1c(C(=O)NCCc2ccccc2)cc2c(=O)n3ccccc3nc21	-	-	?	-	0	-
CC(=O)C[C@@H]1SC[C@H](c2ccccc2)N1S(=O)(=O)c1ccc(C)cc1	0	?	14.6µM	?	14.6µM	0
CC(=O)Nc1ccc2nc(SCc3ccccc3)sc2c1	-	0	?	0	0	-
COC(=O)N1C(=O)[C@@](c2ccccc2)(C(C)C)N1C(=O)OC	0	0	?	0	16.4µM	0
SMILES	HT1080 IDH1KD tx	KB-3-1 tox	TDP1 cell noCPT	KB-V1 cytotox	DT40 TDP1 CPT	HT1080-NT tox
CCOC(=O)CSc1nnc(NCC(=O)OC(C)C)c(=O)[nH]1	0	0	23.1µM	0	10.3µM	0
Cn1cnc([N+](=O)[O-])c1Nc1cccc(O)c1	0	0	0	0	0	0
CC1(C)CC(=O)C=C(c2ccc(COC(=O)/C=C/c3ccccc3)cc2)C1=O	0	0	21µM	0	?	0
O=C(Cn1cnc2ccccc2c1=O)NC1CCS(=O)(=O)C1 (stereo not given)	0	0	0	0	0	0
COc1ccc(C2CC(c3ccc4ccccc4c3)=NN2C(=O)CN2CCC(C(N)=O)CC2)cc1 (stereo not given)	?	?	?	0	?	?
Cc1ccc2nc(-c3cccc(NC(=O)CSc4ccc(Cl)cc4)c3)oc2c1	-	-	9.2µM	-	26µM	-
O=C(Nc1nc(-c2ccc3c(c2)OCCO3)cs1)c1ccc(S(=O)(=O)N2CCCCC2)cc1	0	?	?	8.2µM	?	?
CC(=O)c1cc(-c2ccccc2)n(CCC(=O)NC2CCCCC2)c1C	0	0	?	0	?	0
COc1cccc(NC(=O)CCC(=O)N2Cc3ccccc3Oc3ncccc32)c1	-	0	0	0	0	-
CCN1/C(=C2/SC(=S)N(NC(C)=O)C2=O)Sc2ccc(OC)cc21	0	0	?	0	?	0
COc1ccc(S(=O)(=O)N(CCC(N)=O)Cc2ccco2)cc1OC	0	0	0	0	0	0
CCC(=O)Nc1ccc(C(=O)NNC(=O)c2cc(OC)c(OC)c(OC)c2)cc1	0	0	0	0	0	0
Cc1csc[n+]1CC(=O)c1ccccc1	-	0	0	0	0	-
COc1ccc(C2CC(=O)N(CC(=O)Nc3ccc(C(C)=O)cc3)c3ccccc3S2)cc1OC (stereo not given)	-	0	-	?	-	-
CCOC(=O)CNC(=O)Cn1cnc2c(cnn2-c2ccc(C)cc2)c1=O	0	0	0	0	0	0
COc1ccc(S(=O)(=O)NC(=O)C2(C)CCN2C(=O)Cc2cc(F)ccc2F)cc1 (stereo not given)	0	0	0	0	0	0
COC(=O)c1ccc(C(=O)OC)c(NC(=O)CSc2nc(-c3ccco3)cc(C(F)(F)F)n2)c1	0	0	?	0	?	0
CS(=O)(=O)NNC(=O)Cn1nnc(-c2ccc(OCc3ccccc3Cl)cc2)n1	0	0	0	0	0	0
Cc1c(NC(=O)CSc2nc(-c3ccco3)cc(C(F)(F)F)n2)c(=O)n(-c2ccccc2)n1C	0	0	0	0	?	0
